# Source: PubChem BioAssay (NCATS)
# Inconclusive results are not listed. A number with no mark means an inactive call. Calls of active or inactive are those of the source. Calls come from the whole dose curve; as a rule, active = well fitted cell-killing curve with a large enough effect; inconclusive = small, poorly fitted or top-dose-only effect, or effect the other way; inactive = no such curve, though single readings can be large or run the other way.
# Assays:
# [1] = Quantitative High-Throughput drug screen in 47 multiple myeloma cell lines against the NCATS MIPE library collection: L363_DSMZ cell viability assay (AID 1918984); note: nearly all actives have a fitted effect of over 40% in size
# Outline: (§1)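 qHTS format: cells plated (500/well), pin-dosed with MIPE 4.0 compounds, kept 48 h at 37 °C. Readout was CellTiter-Glo luminescence, median RLU.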
# [2] = Quantitative High-Throughput drug screen in 47 multiple myeloma cell lines against the NCATS MIPE library collection: KMS34_JCRB cell viability assay (AID 1918985); note: nearly all actives have a fitted effect of over 40% in size
# Outline: as §1
# [3] = Quantitative High-Throughput drug screen in 47 multiple myeloma cell lines against the NCATS MIPE library collection: OCIMY5_PLB cell viability assay (AID 1918988); note: nearly all actives have a fitted effect of over 65% in size
# Outline: as §1
# [4] = Quantitative High-Throughput drug screen in 47 multiple myeloma cell lines against the NCATS MIPE library collection: OPM1_PLB cell viability assay (AID 1918989); note: nearly all actives have a fitted effect of over 40% in size
# Outline: as §1
# [5] = Quantitative High-Throughput drug screen in 47 multiple myeloma cell lines against the NCATS MIPE library collection: XG6_PLB cell viability assay (AID 1919865); note: nearly all actives have a fitted effect of over 40% in size
# Outline: as §1
# [6] = Quantitative High-Throughput drug screen in 47 multiple myeloma cell lines against the NCATS MIPE library collection: XG1_PLB cell viability assay (AID 1919866); note: nearly all actives have a fitted effect of over 35% in size
# Outline: as §1
# [7] = Quantitative High-Throughput drug screen in 47 multiple myeloma cell lines against the NCATS MIPE library collection: VP6_DJ cell viability assay (AID 1919867); note: nearly all actives have a fitted effect of over 40% in size
# Outline: as §1
# [8] = Quantitative High-Throughput drug screen in 47 multiple myeloma cell lines against the NCATS MIPE library collection: UTMC2_PLB cell viability assay (AID 1919868); note: nearly all actives have a fitted effect of over 55% in size
# Outline: as §1
# [9] = Quantitative High-Throughput drug screen in 47 multiple myeloma cell lines against the NCATS MIPE library collection: PE2_PLB cell viability assay (AID 1919869); note: nearly all actives have a fitted effect of over 35% in size
# Outline: as §1
# [10] = Quantitative High-Throughput drug screen in 47 multiple myeloma cell lines against the NCATS MIPE library collection: OPM2_DSMZ cell viability assay (AID 1919872); note: nearly all actives have a fitted effect of over 30% in size
# Outline: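 Inhibition of cell viability is measured here. Each line was plated at 500 cells per well, treated with MIPE 4.0 drugs, kept 48 hours at 37C, then assayed for ATP content by CellTiter-Glo luminescence.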
# [11] = Quantitative High-Throughput drug screen in 47 multiple myeloma cell lines against the NCATS MIPE library collection: KMS11_JCRBsus cell viability assay (AID 1919873); note: nearly all actives have a fitted effect of over 50% in size
# Outline: as §1
# [12] = Quantitative High-Throughput drug screen in 47 multiple myeloma cell lines against the NCATS MIPE library collection: KMS28BM_JCRB cell viability assay (AID 1919874); note: nearly all actives have a fitted effect of over 35% in size
# Outline: as §1
# [13] = Quantitative High-Throughput drug screen in 47 multiple myeloma cell lines against the NCATS MIPE library collection: OCIMY7_PLB cell viability assay (AID 1918987); note: nearly all actives have a fitted effect of over 65% in size
# Outline: as §1
# [14] = Quantitative High-Throughput drug screen in 47 multiple myeloma cell lines against the NCATS MIPE library collection: PCM6_Riken cell viability assay (AID 1919870); note: nearly all actives have a fitted effect of over 30% in size
# Outline: as §1
# [15] = Quantitative High-Throughput drug screen in 47 multiple myeloma cell lines against the NCATS MIPE library collection: RPMI8226_ATCC cell viability assay (AID 1919871); note: nearly all actives have a fitted effect of over 30% in size
# Outline: as §1
# [16] = Quantitative High-Throughput drug screen in 47 multiple myeloma cell lines against the NCATS MIPE library collection: U266_ATCC cell viability assay (AID 1919864); note: nearly all actives have a fitted effect of over 35% in size
# Outline: as §1
# [17] = Quantitative High-Throughput drug screen in 47 multiple myeloma cell lines against the NCATS MIPE library collection: KMS28PE_JCRB cell viability assay (AID 1918983); note: nearly all actives have a fitted effect of over 35% in size
# Outline: as §1
# [18] = Quantitative High-Throughput drug screen in 47 multiple myeloma cell lines against the NCATS MIPE library collection: SKMM1_PLB cell viability assay (AID 1919863); conditions: SKMM1 myeloma viability, CellTiter-Glo ATP, 48 h; viability: active compounds read low; note: nearly all actives have a fitted effect of over 35% in size; for viability: series mostly up to about 46 µM
# Outline: as §1
# Potency is the fitted concentration of half-maximal effect.
structure (smiles),measurement,setting,value
C[C@H](Cn1cnc2c(N)ncnc21)OCP(=O)(O)O,Potency,[1],inactive
same,Potency,[2],inactive
same,Potency,[3],inactive
same,Potency,[4],inactive
same,Potency,[5],inactive
same,Potency,[6],inactive
same,Potency,[7],inactive
same,Potency,[8],inactive
same,Potency,[9],inactive
same,Potency,[10],inactive
same,Potency,[11],inactive
same,Potency,[12],inactive
Oc1ccc(-c2nc(-c3ccc(F)cc3)c(-c3ccncc3)[nH]2)cc1,Potency,[13],9.35 µM (active)
same,Potency,[3],16.6 µM (active)
same,Potency,[4],20.9 µM (active)
same,Potency,[7],16.6 µM (active)
same,Potency,[9],26.4 µM (active)
same,Potency,[14],20.9 µM (active)
same,Potency,[15],inactive
Cc1ccc(S(=O)(=O)NC(=O)NN2CC3CCCC3C2)cc1 (centres undefined),Potency,[13],20.9 µM (active)
same,Potency,[16],20.9 µM (active)
same,Potency,[5],20.9 µM (active)
same,Potency,[6],23.5 µM (active)
same,Potency,[7],23.5 µM (active)
same,Potency,[14],20.9 µM (active)
same,Potency,[15],23.5 µM (active)
same,Potency,[11],16.6 µM (active)
same,Potency,[12],18.7 µM (active)
CC(C)c1ccc2oc3nc(N)c(C(=O)O)cc3c(=O)c2c1,Potency,[17],inactive
same,Potency,[13],18.7 µM (active)
same,Potency,[6],inactive
same,Potency,[9],inactive
same,Potency,[14],inactive
same,Potency,[11],inactive
same,Potency,[12],inactive
CCCCC(CC)COC(=O)C(C#N)=C(c1ccccc1)c1ccccc1 (centres undefined),Potency,[17],inactive
same,Potency,[2],inactive
same,Potency,[13],inactive
same,viability,[18],130%
same,Potency,[6],inactive
same,Potency,[7],inactive
same,Potency,[9],inactive
same,Potency,[14],inactive
same,Potency,[10],inactive
same,Potency,[11],inactive
same,Potency,[12],inactive
CC1(C)CCC(C)(C)c2cc(NC(=O)c3ccc(C(=O)O)cc3)ccc21,Potency,[3],1.66 µM (active)
same,Potency,[18],14.8 µM (active)
same,Potency,[16],inactive
same,Potency,[5],5.26 µM (active)
same,Potency,[6],3.72 µM (active)
same,Potency,[7],18.7 µM (active)
same,Potency,[9],20.9 µM (active)
same,Potency,[10],inactive
same,Potency,[11],4.18 µM (active)
same,Potency,[12],inactive
Cc1nc(-c2ccc(OCC(C)C)c(C#N)c2)sc1C(=O)O,Potency,[17],inactive
same,Potency,[2],inactive
same,Potency,[16],inactive
same,Potency,[9],inactive
same,Potency,[14],inactive
same,Potency,[15],inactive
same,Potency,[10],inactive
same,Potency,[11],inactive
same,Potency,[12],inactive
CN(C)C(=O)[C@H](O)[C@H](Cc1ccccc1)NC(=O)c1cc2cc(Cl)ccc2[nH]1,Potency,[1],2.64 µM (active)
same,Potency,[2],0.935 µM (active)
same,Potency,[13],2.96 µM (active)
same,Potency,[3],13.2 µM (active)
same,Potency,[4],6.62 µM (active)
same,Potency,[7],7.43 µM (active)
same,Potency,[9],2.64 µM (active)
same,Potency,[14],8.33 µM (active)
same,Potency,[10],14.8 µM (active)
same,Potency,[11],16.6 µM (active)
CC(C)c1ccc2c(c1)c(SC(C)(C)C)c(CC(C)(C)C(=O)O)n2Cc1ccc(Cl)cc1,Potency,[13],14.8 µM (active)
same,Potency,[16],20.9 µM (active)
same,Potency,[6],23.5 µM (active)
same,Potency,[10],inactive
O=C(NCC1CCCCN1)c1cc(OCC(F)(F)F)ccc1OCC(F)(F)F (centres undefined),Potency,[1],0.743 µM (active)
same,Potency,[13],7.43 µM (active)
same,Potency,[4],9.35 µM (active)
same,Potency,[16],9.35 µM (active)
same,Potency,[6],3.32 µM (active)
same,Potency,[7],3.72 µM (active)
same,Potency,[9],9.35 µM (active)
same,Potency,[14],4.69 µM (active)
same,Potency,[11],23.5 µM (active)
same,Potency,[12],18.7 µM (active)
Cc1nccn1CC1CCc2c(c3ccccc3n2C)C1=O (centres undefined),Potency,[17],20.9 µM (active)
same,Potency,[4],18.7 µM (active)
same,Potency,[16],23.5 µM (active)
same,Potency,[7],inactive
same,Potency,[9],inactive
same,Potency,[14],inactive
same,Potency,[15],inactive
same,Potency,[10],inactive
same,Potency,[12],2.64 µM (active)
COc1cc2c(N3CCN(C(=O)Nc4ccc(OC(C)C)cc4)CC3)ncnc2cc1OCCCN1CCCCC1,Potency,[1],inactive
same,Potency,[13],16.6 µM (active)
same,Potency,[16],23.5 µM (active)
same,Potency,[6],13.2 µM (active)
same,Potency,[7],8.33 µM (active)
same,Potency,[9],16.6 µM (active)
same,Potency,[14],6.62 µM (active)
same,Potency,[11],26.4 µM (active)
CCCCCCCCOc1ccccc1C(=O)Nc1ccc(C(=O)OCC[N+](C)(CC)CC)cc1,Potency,[1],4.69 µM (active)
same,Potency,[2],23.5 µM (active)
same,Potency,[3],20.9 µM (active)
same,Potency,[4],18.7 µM (active)
same,Potency,[18],26.4 µM (active)
same,Potency,[16],20.9 µM (active)
same,Potency,[5],16.6 µM (active)
same,Potency,[6],16.6 µM (active)
same,Potency,[8],16.6 µM (active)
same,Potency,[9],16.6 µM (active)
same,Potency,[14],16.6 µM (active)
same,Potency,[11],18.7 µM (active)
Clc1ccc(C(Cn2ccnc2)OCc2ccsc2Cl)c(Cl)c1 (centres undefined),Potency,[2],inactive
same,Potency,[3],26.4 µM (active)
same,Potency,[5],20.9 µM (active)
same,Potency,[6],23.5 µM (active)
same,Potency,[14],16.6 µM (active)
same,Potency,[11],13.2 µM (active)
CN(C)[C@@H](CCOc1cccc2ccccc12)c1ccccc1,Potency,[17],20.9 µM (active)
same,Potency,[2],20.9 µM (active)
same,Potency,[3],20.9 µM (active)
same,Potency,[4],16.6 µM (active)
same,Potency,[6],16.6 µM (active)
same,Potency,[7],26.4 µM (active)
same,Potency,[9],23.5 µM (active)
same,Potency,[14],18.7 µM (active)
same,Potency,[15],16.6 µM (active)
same,Potency,[11],23.5 µM (active)
same,Potency,[12],18.7 µM (active)
COc1cc(C(C)=O)ccc1OCCCN1CCC(c2noc3cc(F)ccc23)CC1,Potency,[17],inactive
same,Potency,[3],6.62 µM (active)
same,viability,[18],110%
same,Potency,[7],16.6 µM (active)
same,Potency,[14],18.7 µM (active)
same,Potency,[15],13.2 µM (active)
same,Potency,[10],inactive
same,Potency,[12],5.9 µM (active)
Cc1cccc(C)c1OCC(=O)N[C@@H](Cc1ccccc1)[C@@H](O)C[C@H](Cc1ccccc1)NC(=O)[C@H](C(C)C)N1CCCNC1=O,Potency,[17],20.9 µM (active)
same,Potency,[13],11.8 µM (active)
same,Potency,[3],inactive
same,Potency,[16],inactive
same,Potency,[6],20.9 µM (active)
same,Potency,[11],20.9 µM (active)
